Growth data for 17 compounds are collected here from PubChem BioAssay (NCI).

What all share (test): NCI-60 one-dose screen, 48 h (100 = growth as untreated, 0 = no growth, -100 = all killed)
Holding throughout (settings): 10 µM unless noted

For assay [1], the system named is HT29 colon.
The subject of assay [2] is SNB-75 CNS.
The test system of assay [3] is U251 CNS.
Assay [4] has as its system PC-3 prostate.
Assay [5] has as its system SK-MEL-5 melanoma.
In assay [6] the test system is UACC-62 melanoma.
Assay [7] concerns LOX IMVI melanoma.
Assay [8] concerns SK-MEL-28 melanoma.
The test system of assay [9] is SK-MEL-2 melanoma.
Assay [10] concerns SNB-19 CNS.

This is part of a sample that, as a whole, favours compounds with a hit. Of some 83,000 tested, about 20% had one in any assay.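 The test compound was applied at a single concentration to cells in 96-well plates for 48 hours, and percent growth was recorded.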 A number with no mark means an inactive call. Calls of active or inactive are those of the source. How the source made its calls: active means growth percent below 10; inactive means the rest.

For the compound `COc1ccc2c(c1)C(=O)c1c-2c(OCCN(C)C)nc2cc(OC)ccc12`, the growth in assay [1] is -43.6% (active); in assay [2], 31.6%; in assay [3], -68.7% (active); in [4], 10.1%; in [5], -48.6% (active); in assay [6], 7.14% (active). For the same compound, the growth is -89.2% (active) in [7], 29.7% in [8] and 30.9% in assay [9].
In the case of `Nc1ccc(C2=Nc3cccc4cccc(c34)S2)cc1`, the growth in assay [1] was 98.5%; in assay [2], 71.4%; in assay [3], 91.8%; in assay [4], 71.6%; in [5] it was 88.9%; in assay [7], 91.8%. Further, the results for the growth in assay [8] and in assay [9] were 111% and 87.5%, respectively.
For `O=C1C(=O)c2ccc(Br)cc2-c2cc(Br)ccc21`, the growth in assay [1] is 105%; in assay [2] it was 84.2%; in assay [3], -31.8% (active); in assay [4], 83.7%; in assay [5], 63.3%; in [6], 92.4%. Moreover, the growth is -24.6% (active) in assay [7], 76.7% in [8] and 87.7% in assay [9].
Regarding `N#Cc1c(N)[nH]c(S)c1C#N`, the growth in assay [1] is 99.9%; in [2] it was 97.2%; in assay [3] it was 101%; in [4], 87.9%; in assay [5] it was 96.9%; in assay [7], 102%. The growth is 113% in assay [8] and 92% in assay [9].
For the compound `Cc1nnc(Nc2ccc(NC(=O)Nc3ccc(Cl)cc3)cc2)c2ccccc12`, the growth in assay [1] was 2.24% (active); in [2], 68.1%; in assay [3], 5.4% (active); in [4], 22.8%; in [5], 52.3%; in assay [6], -34.4% (active). Also, the results for the growth in assay [7], in assay [8] and in [9] were -27.3% (active), -11.9% (active) and 44%, respectively.
For `CCCCCCCCCCCCCCCCN=C(CC(=O)O)C(=O)O`, the growth in [1] is 82.1%; in [2], 91.6%; in assay [3], 101%; in [4] it was 91.9%; in assay [5] it was 113%; in assay [7], 90.5%. In assay [8], the growth is 103%.
As for `COc1ccc2nc3cc(Cl)ccc3c(Nc3cc(C(C)C)c(O)cc3C)c2c1`, the growth is 5.84% (active) in [1]; 63.7% in assay [2]; 19.5% in assay [3]; -91% (active) in assay [5]; 65.8% in assay [6]; 26.8% in assay [7]. In assay [8], the growth was 71.4%.
`O=C(Nc1ccc(Cl)cc1)Nc1ccc(Nc2nncc3ccccc23)cc1`: the growth in [1] is 32.4%; in [2], 46.3%; in assay [3] it was 18.3%; in assay [4], 1.46% (active); in assay [5], 7.12% (active); in assay [6] it was 13.4%. For the same compound, the results for the growth in [7], in assay [8] and in assay [9] were 33.6%, 44.1% and 18.9%, respectively.
With `CCN(CC)CCCNCCCNc1cc(OC)cc2cccnc12`, the growth is 40% in [1]; 82.8% in assay [2]; 77.9% in assay [3]; 82.4% in assay [4]; 92.1% in assay [5]; 80.3% in assay [7]. Besides, the growth in [8] is 99.4%.
As to `O=C(CN1CCCCC1)Sc1nnc2sc3ccccc3n12`, the growth in assay [1] was 118%; in assay [2], 74.6%; in assay [4], 93%; in [5] it was 99.2%; in [6], 107%; in [7] it was 103%. Also, the results for the growth in assay [8] and in assay [9] were 120% and 109%, respectively.
With `CCC(C)(C)C(=O)O[C@H]1C[C@@H](C)C=C2C=C[C@H](C)[C@H](CC[C@@H]3C[C@@H](O)CC(=O)O3)[C@H]21`, the growth in assay [1] was 76.9%; in [2], 13.7%; in assay [3] it was 4.81% (active); in assay [4], 33.9%; in assay [7], -16.2% (active); in [8] it was 62.3%. In assay [9], the growth was 26.3%.
Take `CCOC(=O)c1cc(-c2cccnc2)nc2c(Cl)cc(Cl)cc12`: the growth in [1] is 88%; in assay [2], 104%; in assay [3], 70.3%; in assay [5], 101%; in [6], 95.6%; in [7] it was 98.2%. The growth in [8] was 129%.
Consider `CC(O)c1nc2c(c(=O)n(C)c(=O)n2C)n1C` (centres undefined), for which the growth is 113% in assay [1]; 102% in [2]; 104% in assay [5]; 102% in assay [6]; 104% in [7]; 126% in [8].
On to `COc1cc(/C=C/C(=O)N2CCN(C(=O)/C=C/c3ccccc3)CC2)cc(OC)c1OC`, for which the growth was 104% in assay [1]; 96.4% in assay [10]; 103% in [3]; 93.6% in assay [4]; 106% in [5]; 100% in [6]. Also, the growth in [7] is 107%; in assay [8] it was 110%; in [9], 116%.
Regarding `COc1ncc(-c2ccc3nccc(C#CCN4CCN(S(C)(=O)=O)CC4)c3c2)cc1NS(=O)(=O)c1ccc(F)cc1F`, the growth in [1] is 10.3%; in [2] it was -11.4% (active); in assay [3], 6.79% (active); in assay [4] it was 0.156% (active); in assay [5], -92.3% (active); in [6] it was -54.9% (active). Besides, the values for the growth in assay [7], in assay [8] and in [9] were -11.4% (active), 3.79% (active) and 0.951% (active), respectively.
In the case of `CC(=O)NC1(C(=O)O)CCCC1`, the growth was 116% in assay [1]; 102% in assay [2]; 107% in assay [3]; 112% in assay [5]; 110% in assay [6]; 106% in [7]. In addition, the growth in assay [8] is 88.6%.
As to `CC[N+](C)(CC)CCCC(C)Nc1ccnc2cc(Cl)ccc12` (centres undefined), the growth in assay [1] was 111%; in [2] it was 99.8%; in assay [3], 98.8%; in [4] it was 98%; in [5], 101%; in assay [7] it was 99.7%. In addition, the growth is 117% in [8] and 108% in assay [9].
